# Measured values published in publication PMC8136818, “Evolving origin-of-transfer sequences on staphylococcal conjugative and mobilizable plasmids—who’s mimicking whom?”.
# T1: SmpOUNa (plasmid pC02)
# T1 chain: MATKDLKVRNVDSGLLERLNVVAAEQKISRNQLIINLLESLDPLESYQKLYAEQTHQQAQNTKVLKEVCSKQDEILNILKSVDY
# T2: SmpO408 (Staphylococcus aureus M0408)
# T2 chain: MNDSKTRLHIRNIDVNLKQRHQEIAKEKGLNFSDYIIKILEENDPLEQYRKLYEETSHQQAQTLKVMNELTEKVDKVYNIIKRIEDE
# Key:
# Conditions in all cases: protein: recombinant; tags: His6-TEV, cleaved; chain copies: 4
# [1] = target: T1, SmpOUNa; test: SPR (ReDCaT); 300 mM NaCl; 10 mM HEPES, 3 mM EDTA, 0.05% Tween 20, NaCl 150 mM (SmpO49 screens), 300 mM (SmpO45, SmpO408, SmpOUNa screens) or 250 mM (Table S4); pH and temperature not stated; protein 1 uM; high values mean tight binding
# How it was run: (§1)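 Tag-cleaved protein, expressed in E. coli BL21(DE3)pLysS and purified by nickel-affinity and size-exclusion chromatography, was screened on a Biacore T200 SA chip by reusable DNA capture. OriT oligonucleotides were captured at 1 μM on Fc2, with a control linker on Fc1. Protein at 1 μM was injected at 30 μl/min (60 s contact, 60 s dissociation) in 10 mM HEPES, 300 mM NaCl, 3 mM EDTA, 0.05% Tween 20. DNA binding is reported as %Rmax.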
# [2] = target: T2, SmpO408; test: as above
# How it was run: as §1
# [3] = target: T2, SmpO408; test: SPR (ReDCaT); 250 mM NaCl; 10 mM HEPES, 3 mM EDTA, 0.05% Tween 20, NaCl 150 mM (SmpO49 screens), 300 mM (SmpO45, SmpO408, SmpOUNa screens) or 250 mM (Table S4); pH and temperature not stated; protein 1 uM; high values mean tight binding
binder,measurement,setting,value
OTUNa For/Rev_12 (dsDNA) DNA 1: AAGATAAATGTTTAAAACCCTTGAAATATC DNA 2: GATATTTCAAGGGTTTTAAACATTTATCTT,binding signal,[1],1.56 ± 0.168 %Rmax
OT408 For/Rev_9 (dsDNA) DNA 1: GGTACATTTTGGGTACAAAACGGTTTTATA DNA 2: TATAAAACCGTTTTGTACCCAAAATGTACC,binding signal,[2],4.6 %Rmax
OT408 For/Rev_12 (dsDNA) DNA 1: GGCGCCTAATAAAAACCTCTGTATCCCTTG DNA 2: CAAGGGATACAGAGGTTTTTATTAGGCGCC,binding signal,[2],25.9 %Rmax
ossA408 (dsDNA) DNA 1: TTATAGGCGCCTAATA DNA 2: TATTAGGCGCCTATAA,binding signal,[3],52.8 %Rmax
same,binding signal,[2],63.9 ± 1.02 %Rmax
OT408 For/Rev_8 (dsDNA) DNA 1: AATATATAGGGGTACATTTTGGGTACAAAA DNA 2: TTTTGTACCCAAAATGTACCCCTATATATT,binding signal,[2],5.29 %Rmax
OT408 For/Rev_7 (dsDNA) DNA 1: GTACAGACACAATATATAGGGGTACATTTT DNA 2: AAAATGTACCCCTATATATTGTGTCTGTAC,binding signal,[2],7.42 %Rmax
OTUNa For/Rev_7 (dsDNA) DNA 1: CAATATATTGTGTCACAAAAGTGTGACAAT DNA 2: ATTGTCACACTTTTGTGACACAATATATTG,binding signal,[1],3.471 ± 0.00557 %Rmax
OTUNa For/Rev_17 (dsDNA) DNA 1: TTATAAAATGGGTACATATTTCCCTTATGC DNA 2: GCATAAGGGAAATATGTACCCATTTTATAA,binding signal,[1],9.96 ± 0.667 %Rmax
OT408 For/Rev_15 (dsDNA) DNA 1: AAATGTCTGGCTTCGCCAGACCCACCTTTT DNA 2: AAAAGGTGGGTCTGGCGAAGCCAGACATTT,binding signal,[2],14.3 %Rmax
OTUNa For/Rev_9 (dsDNA) DNA 1: GTGTGACAATTTAATTTTTGTGACCCCCAT DNA 2: ATGGGGGTCACAAAAATTAAATTGTCACAC,binding signal,[1],53.342 ± 0.0463 %Rmax
OTUNa For/Rev_8 (dsDNA) DNA 1: TGTCACAAAAGTGTGACAATTTAATTTTTG DNA 2: CAAAAATTAAATTGTCACACTTTTGTGACA,binding signal,[1],17 ± 0.439 %Rmax
OT408 For/Rev_13 (dsDNA) DNA 1: AAAAACCTCTGTATCCCTTGAAATGTCTGG DNA 2: CCAGACATTTCAAGGGATACAGAGGTTTTT,binding signal,[2],4.19 %Rmax
OTUNa For/Rev_16 (dsDNA) DNA 1: AGATTACCCATTATAAAATGGGTACATATT DNA 2: AATATGTACCCATTTTATAATGGGTAATCT,binding signal,[1],12.5 ± 0.926 %Rmax
OT408 For/Rev_17 (dsDNA) DNA 1: CCCACCTTTTTAATAGGTGGCAAATTTCCC DNA 2: GGGAAATTTGCCACCTATTAAAAAGGTGGG,binding signal,[2],64.6 %Rmax
OT408.5 (dsDNA) DNA 1: CGGTTTTATAGGCGCCTAATAAAAACCTCT DNA 2: AGAGGTTTTTATTAGGCGCCTATAAAACCG,binding signal,[2],109 %Rmax
OT408 For/Rev_14 (dsDNA) DNA 1: GTATCCCTTGAAATGTCTGGCTTCGCCAGA DNA 2: TCTGGCGAAGCCAGACATTTCAAGGGATAC,binding signal,[2],8.57 %Rmax
OT408 For/Rev_10 (dsDNA) DNA 1: GGGTACAAAACGGTTTTATAGGCGCCTAAT DNA 2: ATTAGGCGCCTATAAAACCGTTTTGTACCC,binding signal,[2],71.2 %Rmax
OTUNA.4 (dsDNA) DNA 1: TTAATTTTTGTGACCCCCATAAGATAAATG DNA 2: CATTTATCTTATGGGGGTCACAAAAATTAA,binding signal,[1],58.4 ± 1.36 %Rmax
OTUNa For/Rev_11 (dsDNA) DNA 1: TGACCCCCATAAGATAAATGTTTAAAACCC DNA 2: GGGTTTTAAACATTTATCTTATGGGGGTCA,binding signal,[1],18.2 ± 1.39 %Rmax
OTUNa For/Rev_18 (dsDNA) DNA 1: GGGTACATATTTCCCTTATGCTCTTACAAA DNA 2: TTTGTAAGAGCATAAGGGAAATATGTACCC,binding signal,[1],26.2 ± 1.85 %Rmax
